Rab9 prom act = qHTS Assay for Rab9 Promoter Activators. Huh7 Rab9 promoter-luciferase reporter, luminescence, 24 h. Potency, µM (top dose mostly 9.22 µM), usual class: activators. 320,000 tested, 2.8% active. AID 485297, 2010; further: nearly all actives have a fitted effect of over 60% in size
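Huh7 cells stably carrying a Rab9 promoter-luciferase reporter, 1500 cells per well in OP-MEM I with 10% FBS, treated with compound 24 hours at 37C. Luciferase activity read by luminescence after 10 minutes with Amplite reagent.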
NPC1 promoter act = qHTS Assay for NPC1 Promoter Activators; 320,000 tested, 2.4% active; Huh7 NPC1 promoter luciferase reporter, 24 h; AID 485313, 2010; Potency, µM (doses to about 9.22 µM), usual class: activators; further: nearly all actives have a fitted effect of over 60% in size
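Cells: Huh7 expressing luciferase under the NPC1 promoter, 1500/well. Seeded 2 h, compound added, incubated 24 h at 37 °C. Luciferase reagent, 10 min ambient, then luminescence.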
ELG1 genotoxic = qHTS screen for small molecules that induce genotoxicity in human embryonic kidney (HEK293T) cells expressing luciferase-tagged ELG1. Potency, µM (doses to about 46 µM), actives largely listed as activators. 330,000 tested, 1.3% active. HEK293T ELG1-luciferase reporter, luminescence, 16 h; further: nearly all actives have a fitted effect of over 60% in size
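Luminescence read-out: rising ELG1-luciferase signal, reflecting elevated ELG1 protein under genetic stress, flags genotoxic compounds. Cells were treated for 16 hr at 37 °C before ONE-Glo detection.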
SMN2 splice enh = qHTS Assay for Enhancers of SMN2 Splice Variant Expression. HEK293 SMN2-luciferase splicing reporter, luminescence, 30-36 h. Potency, µM (top dose mostly 46.1 µM), actives largely listed as activators. 210,000 tested, 2.8% active; further: nearly all actives have a fitted effect of over 55% in size
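HEK293 cells carry an SMN2 […]–luciferase reporter in which exon 7 inclusion puts luciferase in frame. Cells were plated 10-12 h before compound addition, then incubated 30-36 h at 37C. ONE-Glo luminescence was read; sodium butyrate at 4.5 mM final served as control.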
ELG1 DNA repair = qHTS screen for small molecules that inhibit ELG1-dependent DNA repair in human embryonic kidney (HEK293T) cells expressing luciferase-tagged ELG1; Potency, µM (doses to about 46.1 µM), actives largely listed as inhibitors; AID 504467, 2011; HEK293T ELG1-luciferase reporter, luminescence, 16 h; DNA damage induced by 5-fluorouridine; 330,000 tested, 2.3% active; further: nearly all actives have a fitted effect of over 55% in size
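DMSO vehicle served as the neutral condition. Each well held 2,000 cells given 5-fluorouridine plus compound; after 16 hr at 37 °C/5% CO2, ONE-Glo was added and luciferase measured 30 min later.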
FLuc counter = qHTS profiling assay for firefly luciferase inhibitor/activator using purifed enzyme and Km concentrations of substrates (counterscreen for miR-21 project) | Luciferin 4-monooxygenase (Photinus pyralis), P08659 | purified FLuc, Km substrates, luminescence inhibition | Potency, µM (top dose mostly 57.5 µM), hits mostly inhibitors | 360,000 tested, 6.9% active; further: nearly all actives have a fitted effect of over 55% in size
Target sequence (P08659 whole entry, looked up): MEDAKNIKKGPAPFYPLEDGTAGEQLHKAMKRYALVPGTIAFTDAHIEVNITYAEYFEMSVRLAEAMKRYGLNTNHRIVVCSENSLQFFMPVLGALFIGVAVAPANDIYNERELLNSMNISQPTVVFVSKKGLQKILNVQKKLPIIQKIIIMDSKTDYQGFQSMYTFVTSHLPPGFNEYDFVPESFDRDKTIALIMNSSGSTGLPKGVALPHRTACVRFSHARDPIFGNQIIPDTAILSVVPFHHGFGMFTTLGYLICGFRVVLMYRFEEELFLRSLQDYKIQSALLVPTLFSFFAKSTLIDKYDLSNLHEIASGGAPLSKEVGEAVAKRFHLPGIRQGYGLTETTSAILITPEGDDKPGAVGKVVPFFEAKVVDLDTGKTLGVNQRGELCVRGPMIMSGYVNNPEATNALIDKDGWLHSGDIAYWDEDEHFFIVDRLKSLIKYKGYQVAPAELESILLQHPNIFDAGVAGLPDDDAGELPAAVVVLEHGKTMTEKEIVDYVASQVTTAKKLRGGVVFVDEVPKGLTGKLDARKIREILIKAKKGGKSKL
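Purified P. pyralis luciferase (10nM final) with 10uM D-luciferin and 10uM ATP (Km levels) in 50mM Tris acetate pH 7.5, 10mM Mg acetate, 0.01% Tween-20, 0.05% BSA; qHTS 6-point titration, ~60 µM downward; luminescence read.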
Hits are given with their value; i = inactive; ? = inconclusive; nt = not tested or not shown; [ ] = dose if it differs, or a comment. Rows were chosen to be rich in hits. Some 9.2% of all compounds tested hit in one or more screens of this group. The call rests on the fitted dose curve; in most records, active means well fitted curve in the direction sought with a large enough effect; inconclusive means small, poorly fitted or top-dose-only effect, or another doubt; inactive means no such curve, though single readings can be large; an effect the other way counts as inactive or inconclusive.

SMILES	Rab9 prom act	NPC1 promoter act	ELG1 genotoxic	SMN2 splice enh	ELG1 DNA repair	FLuc counter
Cc1cccc(OCCn2cc(/C=N/NC(=O)c3ccncc3)c3ccccc32)c1	i	i	i	i	20.6µM	?
CCOc1ccc(NC(=O)CN(C)C(=O)CCCOc2ccc(Br)cc2)cc1OCC	i	i	i	nt	i	i
N#Cc1ccccc1Cn1cc(/C=C/[N+](=O)[O-])c2ccccc21	i	i	i	i	21µM	i
CCCS(=O)(=O)N1CCCC(c2nc(-c3ccc(OC)cc3)no2)C1 (stereo unspecified)	i	i	i	i	?	?
Cc1ccc(SCCNC(=O)c2ccc(C)c(S(=O)(=O)Nc3ccccc3C)c2)cc1	i	i	i	i	2.9µM	i
O=c1c2cc(Cl)ccc2nc(-c2ccc([N+](=O)[O-])cc2)n1O	i	i	i	i	18µM	?
CCOc1cc(/C=N/NC(=O)CSc2nnc(C)s2)ccc1OCc1ccccc1Cl	i	i	i	i	i	i
Cc1ccc(S(=O)(=O)N2CCOC2CNC(=O)C(=O)NCc2ccc(Cl)cc2)cc1 (stereo unspecified)	i	i	i	nt	23.1µM	i
CCOc1ccc(C(CC(=O)O)NC(=O)c2sc3ccccc3c2Cl)cc1 (stereo unspecified)	i	i	i	i	i	i
Cc1ccc(C2NC(=O)NC3=C2CCc2ccccc23)cc1 (stereo unspecified)	i	?	?	i	?	3µM
COC(=O)[C@H](Cc1ccccc1)NC(=O)NCCC1=CCCCC1	i	i	i	i	i	i
CCCCc1nnc(NC(=O)Cc2ccc(S(=O)(=O)N3CCOCC3)s2)s1	i	i	i	nt	i	i
Cc1ccc(S(=O)(=O)Nc2cccc3ncccc23)cc1	i	i	i	nt	i	i
O=C(CSc1nnc(NC(=O)c2ccco2)s1)Nc1ccc(F)cc1F	i	i	i	nt	i	?
COc1ccc(NC(=O)N2CCc3ccccc3C2)cc1OC	i	i	?	nt	i	?
COc1ccc(/C=N/NC(=O)c2ccc(COc3cccc4cccnc34)cc2)cc1O	i	i	i	nt	?	13.5µM
O=C(Nc1ccccc1)Nc1cccc(Cl)c1Cl	i	i	i	i	?	11µM
O=C(Nc1ccc(S(=O)(=O)N2CCCC2)cc1)c1ccc2c(=O)n3c(nc2c1)CCCCC3	i	i	i	i	10.3µM	i
CC(C)NC(=O)c1onc(CSc2cccc3ccccc23)c1C(=O)O	i	i	i	i	i	26.9µM
COc1ccc(/C=N/NC(=O)CCn2c3ccccc3c3ccccc32)cc1O	i	i	i	i	i	11µM
O=C(c1cc(-c2cccc(Cl)c2)on1)N1CCCC1	2.8µM	4µM	18µM	nt	?	13µM
Cc1cccc(CN2CCc3c(OCC(=O)N4CCCc5ccccc54)cccc3C2=O)c1	i	i	i	i	?	i
Cc1cc(-c2ccccc2)n(-c2ccc(C(=O)N3CCN(c4ncccn4)CC3)cc2)n1	i	i	i	i	6.5µM	i
COc1ccc2oc(=O)c(-c3csc(Nc4ccc(O)cc4)n3)cc2c1	i	i	i	?	9.2µM	3µM
COc1cc(NC(=O)c2cc([N+](=O)[O-])ccc2NC(=O)CNCc2ccccn2)cc(OC)c1	i	i	i	nt	6.51µM	i
SMILES	Rab9 prom act	NPC1 promoter act	ELG1 genotoxic	SMN2 splice enh	ELG1 DNA repair	FLuc counter
Cc1ccc(NC(=O)CCc2c(C)nn(-c3ccc(N4CCOCC4)nn3)c2C)cc1C	i	i	i	nt	i	?
O=C1CCCc2nc(N3CCN(C(=O)c4ccco4)CC3)ncc21	2.51µM	3.98µM	20.6µM	nt	?	26.9µM
O=Cc1ccc(OCc2ccc3c(c2)OCO3)cc1	i	i	18µM	nt	?	4.8µM
CC(C)CCOc1cccc(OCC(=O)O)c1	i	i	i	i	i	?
Cc1ccc(C(O)C(=O)c2ccco2)cc1 (stereo unspecified)	i	i	i	nt	i	i
Nc1ncnc(Nc2c(F)cccc2F)n1	i	i	i	nt	?	i
NC(=S)N/N=C/c1ccc(-c2ccccc2)o1	i	i	i	i	i	?
COc1ccc(C(=O)Nc2ccc3nc(SCC(=O)N4CCOCC4)sc3c2)cc1	nt	nt	nt	nt	nt	i
O=C(C[C@@H]1C/C=C\CCC(=O)O[C@H](c2ccccc2)CNC1=O)N[C@H](CO)Cc1ccccc1	nt	nt	i	nt	?	nt
COc1ccc(C(=O)/C=C/c2cc(C(=O)O)cc3c2OCOC3)c(O)c1	i	i	i	nt	?	1.7µM
COc1cc(OC)cc(C(=O)Nc2cccc3cccnc23)c1	i	i	i	nt	i	?
COc1ccc2nc(N3CCN(C(=O)c4ccco4)CC3)sc2c1	nt	nt	nt	nt	nt	27µM
CC(=NC1CCCC1)c1c(C)[nH]n(-c2nc3ccccc3s2)c1=O	?	?	?	?	?	3.38µM
CS(=O)(=O)c1ccc2nc(NC(=O)c3cccs3)sc2c1	0.4µM	0.4µM	0.92µM	2.2µM	?	0.67µM
O=C(OCC(=O)N1CCN(c2ccccc2)CC1)c1cccc([N+](=O)[O-])c1	i	i	i	nt	i	i
N/C(=N\OC(=O)/C=C/c1ccccc1)c1ccncc1	1.78µM	3.16µM	?	i	?	6.01µM
COc1ccc(/C=N/NS(=O)(=O)c2ccccc2)cc1OC	i	i	i	nt	18µM	i
CCOC(=O)CN1C(=O)C(C)(C)Oc2ccc(C(=O)Nc3ccccc3OC)cc21	i	i	i	i	18µM	i
COC(=O)Nc1nc2ccc(S(=O)c3ccccc3)cc2[nH]1 (stereo unspecified)	nt	nt	nt	i	nt	nt
CC(C)(CC(=O)O)Cc1nc(-c2ccc(Cl)cc2)no1	i	i	?	i	?	26.9µM
O=C1CCCCC1Sc1nnc(-c2ccc3c(c2)OCO3)o1 (stereo unspecified)	0.1µM	0.2µM	i	?	?	0.6µM
COP1(=O)C=C[C@H](N(Cc2ccccc2)S(=O)(=O)c2ccccc2[N+](=O)[O-])[C@@H](C)O1 (stereo partly specified)	i	i	i	nt	i	i
Cc1ccc(-c2nnc(N3CCOCC3)c3ccccc23)cc1S(=O)(=O)N(C)C	i	i	i	nt	i	i
Cc1ccn2cc(C(=O)Nc3ccc4c(c3)OCCO4)nc2c1	1µM	1.4µM	5.8µM	?	?	1.9µM
O=C(c1cccc(S(=O)(=O)N2CCN(c3ccccc3)CC2)c1)N1CCN(c2ccccc2O)CC1	i	i	i	nt	i	i
CCC(NC(=O)c1cc(COc2ccc(F)cc2Cl)on1)c1ccncc1 (stereo unspecified)	i	i	i	nt	?	21µM
CN(C)S(=O)(=O)c1cccc(C(=O)NCCc2ccccc2)c1	1.41µM	0.794µM	i	11.2µM	?	7.57µM
CCOc1cccc(CNc2ccc(O)cc2)c1OCc1ccc(Cl)cc1Cl	i	i	i	i	?	i
C=Cc1ccc(Cn2c(SCC(=O)N3CCN(c4ccc(F)cc4)CC3)nc3ccccc32)cc1	nt	nt	nt	i	nt	i
